Records with an inconclusive call do not appear. Values without a mark were called inactive. Calls follow the shape of the dose curve; as a rule, active = well fitted curve in the direction sought with a large enough effect; inconclusive = small, poorly fitted or top-dose-only effect, or another doubt; inactive = no such curve, though single readings can be large or run the other way.
biological target: Glucagon-like peptide 1 receptor (Homo sapiens) (UniProt P43220); test: qHTS of GLP-1 Receptor Agonists: LOPAC Validation (AID 624148); settings: GLP-1R agonist cell assay; series mostly up to 46.1 µM; activation: at the top concentration;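 also: luminescence from a luciferase reporter switched on by cAMP; 0% is about no effect; higher luminescence signal means agonism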
Sequence (P43220 whole entry, looked up): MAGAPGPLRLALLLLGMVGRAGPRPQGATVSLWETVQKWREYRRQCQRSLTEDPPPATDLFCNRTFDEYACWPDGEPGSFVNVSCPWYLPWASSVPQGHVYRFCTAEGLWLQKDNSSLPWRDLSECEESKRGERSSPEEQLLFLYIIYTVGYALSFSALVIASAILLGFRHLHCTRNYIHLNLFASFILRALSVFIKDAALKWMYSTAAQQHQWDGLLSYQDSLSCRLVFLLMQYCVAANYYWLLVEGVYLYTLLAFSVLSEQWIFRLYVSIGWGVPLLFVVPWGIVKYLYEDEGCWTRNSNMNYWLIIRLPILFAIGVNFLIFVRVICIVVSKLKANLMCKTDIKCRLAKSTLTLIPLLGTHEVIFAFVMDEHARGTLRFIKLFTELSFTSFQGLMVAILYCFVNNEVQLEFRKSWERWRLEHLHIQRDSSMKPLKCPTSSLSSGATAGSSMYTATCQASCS
Text: The overall goal of this project was to develop a novel assay for discovering small molecule ligands for class B1 G protein-coupled receptors (GPCRs). Very few agonists (or inverse agonists) with generally weak activity for this entire group of physiologically important receptors are known to date. To establish proof-of-principle that this critical bottleneck can be overcome with a suitable screening approach, our studies focused on the class B1 receptor for glucagon-like peptide-1 (GLP-1R), a potential therapeutic target for diabetes and neurodegenerative disease.
The assay was developed in a "mix and measure" format using a cell-based functional readout. Toward this goal, stably transfected HEK293 cell clones were established that co-express (i) a cAMP-responsive luciferase reporter gene, and (ii) GLP-1Rs that upon ligand interaction either stimulate (agonists) or inhibit (inverse agonists) luciferase activity. In different cell lines to be used for screening, expressed GLP-1Rs are specifically optimized for high sensitivity detection of either weak agonists (hypersensitive receptor) or inverse agonists (constitutively active receptor mutant). In addition, control cell lines were developed that express either the cAMP-responsive reporter gene without recombinant GLP-1Rs (enabling initial exclusion of GLP-1R independent effects of candidate probes), or the reporter gene together with wild type GLP-1Rs (for confirmation of probe activity at this receptor), or the reporter gene in combination with the constitutively active orphan receptor GPR119 (enabling initial exclusion of GLP-1R independent inhibitory effects of candidate inverse agonists).
To that end, this assay was optimized for 1536-well format and screened against the MLSMR.
NIH Molecular Libraries Probe Production Network [MLPCN]
NIH Chemical Genomics Center [NCGC]
PI Name: Martin Beinborn, Tufts Medical Center
In a white solid 1536-well plate, 6 uL of cells are dispensed in DMEM without phenol red, 10% Nu serum, and 1% pen-strep medium. The plates are then incubated for 12 hours at 37 deg C at 5% CO2 before 23 nL of compounds are added. After a 4-6 hr incubation at37 deg C and 5% CO2, 3 uL of detection reagent are added and after a 12 min incubation at RT, a luminescent read is obtained on the ViewLux.

Compound | activation [%]
C=CC(N)CCC(=O)O (stereo not given) | 0.871
CN(C)c1nc2c(Br)c(Br)c(Br)c(Br)c2[nH]1 | -0.56
OCC1O[C@H](O)C(Cl)C(O)C1O (stereo not given in full) | -1.16
Cc1nc2sccn2c(=O)c1CCN1CCC(=C(c2ccccc2)c2ccc(F)cc2)CC1 | -1.8
COc1ccccc1CNCCCCCCNCCCCCCCCNCCCCCCNCc1ccccc1OC | 4.95
NCCCCC(=O)O | -1.36
NCC1OC(O[C@H]2[C@H](O)[C@@H](OC3C(O)C(N)CC(N)C3OC3OC(CO)C(O)C(O)C3N)O[C@@H]2CO)C(N)C(O)C1O (stereo not given in full) | -2.01
S=C(S)OC1CC2CC1C1CCCC21 (stereo not given) | -1.77
O=[N+]([O-])c1ccc2c(c1)S(=O)(=O)C=C2 | -1.02
CO/N=C(\C(=O)N[C@@H]1C(=O)N2C(C(=O)O)=C(COC(C)=O)CS[C@H]12)c1csc(N)n1 | 0.834
CN1CCc2cccc3c2C1Cc1ccc(O)c(O)c1-3 (stereo not given) | -1.12
COc1cc(SC)ccc1C(=O)N1CCC(Cc2ccccc2)CC1 | 0.89
O=C(O)CNC(=O)C(CS)Cc1ccccc1 (stereo not given) | 1.66
CCCCCC(O)c1cccc(OCc2ccc3ccccc3n2)c1 (stereo not given) | 16.3
c1ccc(-c2ccccn2)nc1 | 8.64
CCCCCCCCCCCCCCCC(=O)NCC(COP(=O)([O-])OCC[N+](C)(C)C)OCC (stereo not given) | 5.2
CN1CCc2cc(O)c(O)cc2C(c2ccccc2)C1 (stereo not given) | 1.76
CCCCCCCCCCCCCCCCCC(=O)NCC(COP(=O)([O-])OCC[N+](C)(C)C)OCC (stereo not given) | -2.63
CN=c1nc(-c2ccccc2)n(-c2ccccc2)s1 | -1.11
CCCCCCCC/C=C\CCCCCCCC(=O)NCCO | 3.59

Compound | activation [%]
CNC(=O)[C@H]1O[C@@H](n2cnc3c(NCc4ccc(N)cc4)ncnc32)[C@H](O)[C@@H]1O | 8.68
Fc1ccc(C(OCCCc2cnc[nH]2)c2ccc(F)cc2)cc1 | -1.7
CN(C)CCC(c1ccc(Cl)cc1)c1ccccn1 (stereo not given) | -2
N[C@@H](CC(=O)O)C(=O)O | 0.676
CCCCC#Cc1nc(NC)c2ncn([C@@H]3O[C@H](CO)[C@@H](O)[C@H]3O)c2n1 | 14.3
Oc1ccccc1O | -1.87
CNCC[C@H](Oc1ccc(C(F)(F)F)cc1)c1ccccc1 | -1.59
CCOC(=O)C1=C(C)NC(C)=C(C(=O)OCC)C1c1c(F)c(F)c(F)c(F)c1F | 0.723
CCCCCCCCCCCCCCCCCCNC(=O)OCC(COP(=O)([O-])OCC[n+]1ccsc1)OC (stereo not given) | 0.885
CC1OC1P(=O)(O)O (stereo not given) | -1.62
O=C1NC(=O)/C(=C/c2ccc(-c3ccc(F)cc3O)o2)S1 | -1.36
COc1ccc2c(c1)CCC1C2CC[C@@]2(C)C1CC[C@@H]2NCCCCCCN1C(=O)CCC1=O (stereo not given in full) | -1.56
CN(C)c1ccc(/C=C2\C(=O)Nc3ccccc32)cc1 | 17.2
NCCCS(=O)(=O)O | -1.81
COc1cc(OC)c(/C=C2/C(=O)Nc3ccccc32)c(OC)c1 | 21.6
N#C/C(=C\c1ccc(O)c(O)c1)C(=O)NCc1ccccc1 | -1.33
Cn1c(=O)c2[nH]c(-c3ccccc3)nc2n(C)c1=O | -2.02
CN1CCc2ccccc2Cc2[nH]c3ccccc3c2CC1 | -1.85
CC(COc1ccc(/C=C/c2ccccc2)cc1)[N+](C)(C)C (stereo not given) | -1.14
O=c1[nH]c2cc(Cl)c(Cl)cc2[nH]c1=O | 8.24

Source: PubChem BioAssay (NCATS)
